Inconclusive results are not listed. Active and inactive are the calls of the source. Calls come from the whole dose curve; as a rule, active = well fitted activation curve with a large enough effect; inconclusive = small, poorly fitted or top-dose-only effect; inactive = no such curve, though single readings can be large or run the other way.
Assay: qHTS Assay for Rab9 Promoter Activators: Hit Validation Using Renilla Luciferase Read-Out for Rab9
Conditions: Huh7 Rab9 promoter Renilla luciferase reporter, 24 h; series mostly up to 76.9 µM
Text: Niemann Pick Type C (NPC) is a rare neurodegenerative lipidosis that is characterized by lipid storage in the endosomal/lysosomal system. Treatment modalities for this devastating disease are currently non-existent due to the severe obstacles associated with accessing the central nervous system with proteins or genes. The majority of mutations causing NPC disease are missense mutations that are distributed throughout the length of the NPC1 protein, with the most prevalent being the I1061T allele. Although NPC1 mutant proteins may be functional, they are typically trapped in the ER due to misfolding. […] We have developed and optimized a cell based renilla luciferase reporter assay in 1536 well format for the identification of up-regulators of the mutant Rab9 promoter. This assay presents data on the validation of hits from the primary screen, which used a firefly luciferase read-out. NIH Chemical Genomics Center [NCGC] NIH Molecular Libraries Probe Production centers Network [MLPCN] MLPCN Grant: MH089375 Assay Submitter (PI): Yiannis A. Ioannou
Huh7 cells stably expressing NPC promoter-luciferase will be seeded at 1,500 cells/well in 5 uL in 1,536-well white opaque plates with 23 nL/well of compound in DMSO solution. The assay plates will be incubated at 37 deg C for 24 hours, after which 3 uL/well BriteLite plus luciferase detection reagent mixture (Perkin Elmer) will be added. Luminescence signal will be measured in a ViewLux plate reader (Perkin Elmer) after a 10 minute incubation at the room temperature.

| SMILES | outcome |
| --- | --- |
| CN1CCc2cc3c(c4c2C1Cc1ccccc1-4)OCO3 (stereo unspecified) | inactive |
| O=C1c2ccccc2C(=O)N1Cc1nc2ccccc2c(=O)n1-c1cccnc1 | inactive |
| Cc1cccn2c(NCC3CCCO3)c(C(C)C)nc12 (stereo unspecified) | inactive |
| COc1ccc(C(CC(=O)N2CCC3(CC2)OCCO3)NS(=O)(=O)c2ccc(F)cc2)cc1 (stereo unspecified) | inactive |
| CCC(=NCc1cccnc1)c1c(O)n(-c2ccccc2)c(=O)[nH]c1=O | inactive |
| COc1cccc(CCNCc2ccc(SC)cc2)c1 | inactive |

Reference: PubChem BioAssay AID624116 (National Center for Advancing Translational Sciences (NCATS), 2012)
